Experimental data: the supplement of paper PMC13380429
A number with no mark means an inactive call.

System: Vero E6 infected with SARS-CoV-2
Test: inhibition of SARS-CoV-2 cytopathic effect; higher = more antiviral protection, active = above 15
Settings: 48 h

| SMILES | inhibition of SARS-CoV-2 cytopathic effect (1 nM) [%] | inhibition of SARS-CoV-2 cytopathic effect (8.33 nM) [%] | inhibition of SARS-CoV-2 cytopathic effect (100 nM) [%] | inhibition of SARS-CoV-2 cytopathic effect (833.33 nM) | inhibition of SARS-CoV-2 cytopathic effect (10000 nM) [%] |
| --- | --- | --- | --- | --- | --- |
| N[C@H](C(=O)O)[C@H](O)c1ccc(O)c(O)c1 [droxidopa] | 1.22 | 3.16 | 5.47 | 1.07% | -5.92 |
| O=C(Cn1c(=O)sc2ccc(Cl)cc21)N1CCN(CCO)CC1 [tiaramide] | -2.08 | -1.84 | -3.6 | -1.93% | 2.14 |
| CC#CC(=O)N1CC[C@@H](n2c(=O)n(-c3ccc(Oc4ccccc4)cc3)c3c(N)ncnc32)C1 | -1.14 | 2.19 | 0.31 | -8.09% | -0.82 |
| Oc1ccc(OCc2ccccc2)cc1 [monobenzone] | -1.3 | -1.35 | -0.07 | -0.61% | -2.93 |
| CC(=O)OC[C@H]1O[C@@H]([S-])[C@H](OC(C)=O)[C@@H](OC(C)=O)[C@@H]1OC(C)=O.CCP(CC)CC.[Au+] [auranofin] | 3.21 | 4.4 | 7.71 | 18.4% (active) | -21.1 |
| C[S+](CC[C@H](N)C(=O)O)C[C@H]1O[C@@H](n2cnc3c(N)ncnc32)[C@H](O)[C@@H]1O (stereo not given in full) [ademetionine] | -2.98 | -1.8 | -2.58 | -0.06% | 0.19 |
| N#CC(=C(/N)Sc1ccccc1N)/C(C#N)=C(/N)Sc1ccccc1N | -0.64 | 0.76 | 2.1 | -3.9% | -8.7 |
| Cc1c(C(=O)NN2CCCCC2)nn(-c2ccc(Cl)cc2Cl)c1-c1ccc(I)cc1 | 0.54 | -3.71 | 3.18 | 1.67% | 2.28 |
| C#C[C@]1(O)CC[C@H]2[C@@H]3CCc4cc(O)ccc4[C@H]3CC[C@@]21C | 0.97 | 0.51 | 6.67 | 3.6% | 7.74 |
| CN1CCN(CCCCN2C(=O)CN(/N=C/c3ccc(-c4ccc(Cl)cc4)o3)C2=O)CC1 [azimilide] | 0.53 | 0.51 | 2.48 | 0.41% | -1.08 |
| O=C1NS(=O)(=O)c2ccccc21 [saccharin] | 0.13 | -1.09 | 0.17 | -0.12% | -2.82 |
| CCN(c1ccccc1)c1cc(=NC)n(C)c(C)n1 | -6.18 | -5.43 | -5.42 | -2.51% | -0.53 |
| COc1ccc(/C=C/CCCCOc2ccc(C(=O)c3cccc(C(=O)O)c3)cc2CCC(=O)O)cc1 | 2.26 | 1.45 | 0.3 | -3.65% | -3.88 |
| COc1ccncc1C(=O)NC(=O)Nc1ccc(-c2ccccc2)c(C(F)(F)F)c1 [S1P1-agonist-III] | -0.34 | -0.01 | -0.43 | -0.2% | -2.64 |
| O=C(Nc1cccc(Cl)c1)Nc1ncc(CCNc2ncnc3ccsc23)s1 | 0.21 | 0.43 | 3.34 | -0.89% | -1.37 |
| O=C1NC(c2cccc([N+](=O)[O-])c2)=CCN1c1ccccc1O [icilin] | -1.18 | 2.89 | 1.15 | 0.66% | 0.77 |
